Laboratory results reported in PubChem BioAssay.
The source made the active and inactive calls.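 Rule for the calls, unless noted: active = inhibition of the reporter signal at or above 50%; inactive = inhibition below 50%.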

Columns and labels:
[1] = inhibitors of TNFa-induced NFkB p65 translocation, primary screen, imaging, HUVEC, MLSMR starter and 10KST1 sets (AID 438;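 active = inhibition above 20% together with a positive visual image hit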;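 note: compound added about 3h40 before a 20 min TNFalpha stimulation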;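 for inhibition: signal is the nuclear over cytoplasmic p65 intensity ratio per well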); conditions: HUVEC TNFa-induced p65 nuclear translocation; cell count: measured here: nuclei count (cytotoxicity indicator), at 2.08 µM; inhibition: at 2 µM, stronger effect = higher value, 0% TNFa-plus-vehicle, 100% no-TNFa wells
[2] = reduction of polyQ htt aggregates in cells – imaging, exon1htt(103Q)mCFP cells, high-content imaging, primary screen (AID 483;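 active = visual image review flags a hit and inhibition of aggregation exceeds 20%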;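 note: compound exposure lasted 3 days before fixation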;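 for nuclei count: percent of the per-plate median nuclei count of sample wells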); conditions: exon1htt(103Q)mCFP cell line, aggregate imaging, at 2 µM; inhibition of aggregation: stronger effect = higher value; nuclei count: measured here: cell count, toxicity
[3] = endothelial E-selectin expression blockers – imaging, HUVEC, immunofluorescence, MLSMR starter and 10KST1 sets, primary screen (AID 487;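 active = visually confirmed hit in the image check and inhibition above 20%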;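 for inhibition: signal is fraction of cell area covered by stained E-selectin grains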;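 for nuclei count: 100% = median nuclei count of all wells on the same plate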); conditions: HUVEC TNFalpha-induced E-selectin immunofluorescence imaging, at 2 µM; inhibition: stronger effect = higher value; nuclei count: measured here: cell number, toxicity
[4] = molecular target: Voltage-gated potassium channel subunit beta-2 (Rattus norvegicus) (UniProt P62483); assay: inhibitors of rat Kvbeta2 reductase activity – biochemical, NADPH fluorescence, primary screen (AID 622;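 active = fluorescence slope higher than the sample average by over 3 SD, cut at about -0.22 in these data, passing the limit was not always enough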;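 note: slope of raw intensity against log time taken from 70 to 1610 s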); conditions: recombinant KvBeta, 4-cyanobenzaldehyde reduction, at 10 µM, stronger effect = higher value
Chain of Voltage-gated potassium channel subunit beta-2 (Rattus norvegicus) (P62483 whole entry, looked up): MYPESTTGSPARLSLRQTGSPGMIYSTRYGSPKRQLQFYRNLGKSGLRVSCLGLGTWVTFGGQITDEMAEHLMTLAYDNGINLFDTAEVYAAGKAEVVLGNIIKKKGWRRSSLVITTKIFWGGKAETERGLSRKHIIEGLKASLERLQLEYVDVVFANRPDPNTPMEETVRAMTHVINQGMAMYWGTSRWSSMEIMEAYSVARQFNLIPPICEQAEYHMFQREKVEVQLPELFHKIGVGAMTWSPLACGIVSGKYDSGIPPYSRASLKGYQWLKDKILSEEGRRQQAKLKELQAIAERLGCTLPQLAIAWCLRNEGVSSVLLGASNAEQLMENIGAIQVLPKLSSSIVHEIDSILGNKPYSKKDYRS

[5] = molecular target: Voltage-gated potassium channel subunit beta-2 (Rattus norvegicus) (UniProt P62483); assay: enhancers of rat Kvbeta2 NADPH turnover – biochemical, NADPH fluorescence, primary screen (AID 623;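 active = NADPH fluorescence slope more negative than the mean of all samples by about 3 SD, 99.7% confidence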;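 note: fluorescence intensity change per second fitted from 20 to 320 s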); conditions: Recombinant KvBeta, NADPH fluorescence decrease slope, 10 min; at 10 µM; stronger effect = lower value
[6] = molecular target: Alpha-2C adrenergic receptor (Homo sapiens) (UniProt P18825); assay: compounds altering alpha2C-coupled GIRK flux – cell-based, HEK293 alpha2C/GIRK1/2, thallium flux, primary screen (AID 624;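 active = fluorescence slope after compound addition differing from the mean of all screened samples at 99.7% confidence, in either direction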;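 note: slope of fluorescence ratio to pre-addition baseline per second over 15 to 24 s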); conditions: thallium flux BTC fluorescence, at 10 µM, actives lie on both sides
Chain of Alpha-2C adrenergic receptor (Homo sapiens) (P18825 whole entry, looked up): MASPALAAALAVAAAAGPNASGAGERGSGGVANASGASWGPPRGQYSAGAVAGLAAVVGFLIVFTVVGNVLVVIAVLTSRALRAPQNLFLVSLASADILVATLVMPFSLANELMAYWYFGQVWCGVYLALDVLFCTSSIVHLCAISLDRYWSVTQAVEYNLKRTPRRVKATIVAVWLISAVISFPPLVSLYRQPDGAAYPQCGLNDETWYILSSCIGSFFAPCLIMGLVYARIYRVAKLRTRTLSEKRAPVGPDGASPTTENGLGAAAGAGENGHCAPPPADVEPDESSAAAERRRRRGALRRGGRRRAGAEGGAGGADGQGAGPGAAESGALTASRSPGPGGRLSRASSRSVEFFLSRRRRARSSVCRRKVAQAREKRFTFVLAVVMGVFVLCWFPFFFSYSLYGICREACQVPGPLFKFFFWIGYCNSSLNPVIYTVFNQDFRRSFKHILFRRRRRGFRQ

[7] = blockers of RIG-like receptor reporter activation – cell-based, Sendai virus stimulus, luciferase, 10K MLSCN set, TLR/RLR signaling modifier project, primary screen (AID 602276;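 active = inhibition at or above 50% at 10 µM; inactive = inhibition below 50%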;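 note: firefly luciferase from ISG56 promoter only with Renilla not read in this screen; 0% = Sendai virus plus DMSO and 100% = medium plus DMSO without virus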); conditions: HEK293 RL24 IRF3 luciferase reporter, at 10 µM, stronger effect = higher value
[8] = TLR3 IRF3 reporter activation blockers – cell-based, poly I:C stimulus, luciferase, 10K MLSCN set, primary screen (AID 602277); conditions: HEK293-TLR3 RL24 IRF3 luciferase reporter, at 10 µM, stronger effect = higher value

| SMILES | cell count [1] | inhibition [1] | inhibition of aggregation [2] | nuclei count [2] | inhibition [3] | nuclei count [3] | fluorescence slope [4] | NADPH fluorescence slope [5] | slope [6] | inhibition [7] | inhibition [8] |
| --- | --- | --- | --- | --- | --- | --- | --- | --- | --- | --- | --- |
| COc1ccc(NC(=O)N2CCN(c3nc(-c4cccc(OC)c4)cs3)CC2)cc1 | 564 | -7.5% (inactive) | 8.8% (inactive) | 93.9% | -23.1% (inactive) | 104% | -0.478 (inactive) | -3.3e-05 (inactive) | 0.0039 (inactive) | 2.91% (inactive) | -56.5% (inactive) |
| CC12CN3CC(C)(CN(C1)C3c1cc(Br)ccc1O)C2=O (stereo not drawn) | 305 | 0% (inactive) | 1.6% (inactive) | 121% | 39% (inactive) | 83.4% | -0.474 (inactive) | -4.6e-06 (inactive) | 0.00402 (inactive) | 3.76% (inactive) | 37.4% (inactive) |
| O=C(Cn1ncc2c1-c1ccccc1OC2)N1CCc2ccccc21 | 678 | 4.4% (inactive) | 10.6% (inactive) | 84.5% | 4.3% (inactive) | 108% | -0.587 (inactive) | 6e-06 (inactive) | 0.00757 (inactive) | 5.8% (inactive) | 1.51% (inactive) |
| COc1ccc(NC(=O)C(C)NS(=O)(=O)c2ccccc2)cc1Cl (stereo not drawn) | 315 | -15.9% (inactive) | 2.6% (inactive) | 116% | -51.4% (inactive) | 65% | -0.369 (inactive) | 7.6e-06 (inactive) | 0.00596 (inactive) | 8.06% (inactive) | 17.6% (inactive) |
| Cc1cccc(-n2c(O)c(C=Nc3ccccc3N)c(=O)[nH]c2=O)c1 | 444 | 6% (inactive) | -8.1% (inactive) | 101% | -29.2% (inactive) | 120% | -0.414 (inactive) | -0.000142 (inactive) | 0.00576 (inactive) | 13% (inactive) | 25.3% (inactive) |
| Cc1ccc(-n2nnnc2SCC(=O)c2cc(C)n(-c3cc(C)on3)c2C)cc1 | 844 | -12.4% (inactive) | -7.8% (inactive) | 101% | -36.4% (inactive) | 106% | -0.595 (inactive) | 8.7e-07 (inactive) | 0.00585 (inactive) | 12.6% (inactive) | 18.7% (inactive) |
| CCOC(=O)CNC(=O)CSc1nc(N)cc(N)n1 | 434 | 5.1% (inactive) | -0.1% (inactive) | 106% | -62.6% (inactive) | 108% | -0.385 (inactive) | 2.9e-05 (inactive) | 0.00537 (inactive) | 1.91% (inactive) | 8.68% (inactive) |
| Nc1cc(CN2C(=O)c3ccccc3C2=O)cc(Cl)c1O | 451 | -1.8% (inactive) | 14.9% (inactive) | 100% | -74.6% (inactive) | 159% | -0.401 (inactive) | -5.2e-05 (inactive) | 0.00582 (inactive) | 12.8% (inactive) | 36.4% (inactive) |
| CC/C(O)=C(/C#N)c1nnc2n1CCCCC2 | 446 | 3.6% (inactive) | -9.6% (inactive) | 115% | 47.8% (inactive) | 86.1% | -0.608 (inactive) | -2e-05 (inactive) | 0.00604 (inactive) | 7.71% (inactive) | 11.5% (inactive) |
| COc1ccc2c(c1)cc(C(=O)O)n2C | 773 | 4.2% (inactive) | -20.2% (inactive) | 77.6% | -10.3% (inactive) | 128% | -0.393 (inactive) | -6.4e-05 (inactive) | 0.00479 (inactive) | 11.6% (inactive) | 23.7% (inactive) |
| CCC(c1nnnn1C(C)(C)C)N1CCN(C2CCCC2)CC1 (stereo not drawn) | 450 | 1.3% (inactive) | -7.5% (inactive) | 124% | -46.6% (inactive) | 128% | -0.634 (inactive) | -1.4e-05 (inactive) | 0.00353 (inactive) | 16.1% (inactive) | 9.37% (inactive) |
| CCOc1ccc(CNc2ccc3c(c2)ncn3C)cc1 | 174 | -3% (inactive) | -8.8% (inactive) | 72.5% | 4.7% (inactive) | 90.2% | -0.435 (inactive) | -1.3e-05 (inactive) | 0.00471 (inactive) | -27.2% (inactive) | -76.3% (inactive) |
| CCN1CCN(C(=O)c2oc(=O)c3ccccc3c2-c2ccc(C)cc2)CC1 | 805 | -15.2% (inactive) | 8.7% (inactive) | 94.3% | -58.3% (inactive) | 121% | -0.49 (inactive) | -4.9e-05 (inactive) | 0.00617 (inactive) | 10.4% (inactive) | 27.7% (inactive) |
| CCOC(=O)N1CCC(NC(=O)CN2C(=O)CCSc3ccccc32)CC1 | 807 | -8.5% (inactive) | 5.8% (inactive) | 101% | -78% (inactive) | 108% | -0.515 (inactive) | -3.1e-05 (inactive) | 0.00644 (inactive) | 4.21% (inactive) | 1.38% (inactive) |
| COc1ccc(-c2nc(CSCC(=O)NCc3ccc4c(c3)OCO4)c(C)o2)cc1OC | 477 | -3.3% (inactive) | 16.1% (inactive) | 104% | -83% (inactive) | 114% | -0.43 (inactive) | -5.4e-05 (inactive) | 0.00553 (inactive) | 9.89% (inactive) | 20.1% (inactive) |
| O=C(CSc1nnc(Cc2cc(=O)[nH]c(=O)[nH]2)n1-c1ccccc1)NCC1CCCO1 (stereo not drawn) | 398 | 1.1% (inactive) | -3.9% (inactive) | 110% | 5.7% (inactive) | 102% | -0.373 (inactive) | 3.5e-05 (inactive) | 0.00598 (inactive) | 10.3% (inactive) | 21.2% (inactive) |
| O=C(c1ccccc1)c1ccncc1 | 391 | 7% (inactive) | -9.4% (inactive) | 103% | -5.9% (inactive) | 119% | -0.399 (inactive) | -2.9e-05 (inactive) | 0.0031 (inactive) | 19% (inactive) | 27.8% (inactive) |
| CCOC(=O)c1ccc(S(=O)(=O)NC2CCCCCCC2)n1C | 583 | -1% (inactive) | 3% (inactive) | 95.7% | -42.2% (inactive) | 123% | -0.614 (inactive) | 5e-06 (inactive) | 0.00591 (inactive) | 17.3% (inactive) | 23.7% (inactive) |
| CCOC(=O)CSc1nnc(NC(=O)c2cccc(S(=O)(=O)N3CCCCC3)c2)s1 | 626 | -1.1% (inactive) | -6.5% (inactive) | 107% | 20.8% (inactive) | 102% | -0.37 (inactive) | -9.8e-06 (inactive) | 0.00424 (inactive) | 12.1% (inactive) | 26.3% (inactive) |
| CCCCCOc1ccc(C2NC(=O)NC2=O)cc1 (stereo not drawn) | 804 | -5.5% (inactive) | -5.5% (inactive) | 107% | -50.9% (inactive) | 121% | -0.561 (inactive) | -4.1e-05 (inactive) | 0.00708 (inactive) | -12.1% (inactive) | -2.6% (inactive) |
| Cc1nn(C(=O)c2cc3sccc3[nH]2)c(C)c1C | 574 | -11.9% (inactive) | 0.1% (inactive) | 95.1% | -65.4% (inactive) | 104% | -0.416 (inactive) | -2.7e-05 (inactive) | 0.00333 (inactive) | -8.25% (inactive) | -82.9% (inactive) |
| CC(=O)Nc1ccc(N=Cc2nc(-c3ccc(C)cc3)oc2O)cc1 | 1080 | -11.6% (inactive) | -4% (inactive) | 119% | -287% (inactive) | 132% | -0.281 (inactive) | 1.5e-05 (inactive) | 0.00463 (inactive) | 1.5% (inactive) | -2.56% (inactive) |
| O=C(NCC1CCCO1)c1ccc(C(=O)NCC2CCCO2)cc1 (stereo not drawn) | 331 | 1.9% (inactive) | -3.7% (inactive) | 101% | 52.3% (inactive) | 94.3% | -0.332 (inactive) | -3.2e-05 (inactive) | 0.00518 (inactive) | 1.79% (inactive) | 4.03% (inactive) |
| CCOC(=O)C1C2C=CC3(CN(c4cccc(Cl)c4)C(=O)C13)O2 (stereo not drawn) | 656 | -0.3% (inactive) | 8.1% (inactive) | 105% | -11.3% (inactive) | 110% | -0.398 (inactive) | 9e-06 (inactive) | 0.0053 (inactive) | 13.2% (inactive) | 44.5% (inactive) |
| CCOC(=O)c1ccc(NC(=O)CSc2n[nH]c(-c3ccncc3)n2)cc1 | 590 | -1.9% (inactive) | 7.2% (inactive) | 99.9% | -26.4% (inactive) | 110% | -0.592 (inactive) | -3.8e-05 (inactive) | 0.00612 (inactive) | -5.95% (inactive) | -15.4% (inactive) |
| CCOC(=O)N1CCN(C(c2ccc(Cl)cc2)c2sc3nc(C)nn3c2O)CC1 (stereo not drawn) | 709 | -8% (inactive) | 0.3% (inactive) | 104% | -25% (inactive) | 106% | -0.412 (inactive) | -3.7e-05 (inactive) | 0.00503 (inactive) | 9.66% (inactive) | 19.5% (inactive) |
| COc1ccc(NS(=O)(=O)c2ccc(NC(C)=O)cc2)cc1OC | 352 | -8.4% (inactive) | 2.1% (inactive) | 99.6% | -3.3% (inactive) | 76.2% | -0.379 (inactive) | 1.1e-05 (inactive) | 0.00616 (inactive) | -6.14% (inactive) | -66.4% (inactive) |
| Cc1ccc(-c2nc3ncccc3o2)cc1NC(=O)c1ccco1 | 317 | 0.6% (inactive) | -1.4% (inactive) | 102% | -107% (inactive) | 102% | -0.429 (inactive) | 2.8e-06 (inactive) | 0.00563 (inactive) | -1.98% (inactive) | 14.6% (inactive) |
